Bioassay records (PubChem)
Only a selection was taken, and hits are over-represented in it overall.
KDM5B inh: KDM5B demethylase inhibition. 220,000 tested, 2.6% active. Q9UGL1. Potency, µM (titrated, usually from 57.7 µM), most hits filed as inhibitors. KDM5B demethylase, FDH-coupled NADH fluorescence (FDH is formaldehyde dehydrogenase); active = well fitted inhibition curve with a large enough effect; also: nearly all actives have a fitted effect of over 70% in size
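Coupled FDH/NAD⁺ fluorescence readout. KDM5BΔAP 200 nM final; compound titration, 10 min RT preincubation; substrate mix 12.5 µM H3K4me3, 25 µM 2-OG, 50 µM Fe(II), 100 µM ascorbate, 0.25 mM NAD⁺, 0.25 U/mL FDH; ΔRFU over 30 min.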
Large screens that a line does not name were inactive.

Cc1ccc2oc(C(=O)N3CCN(CC(=O)N4CCCCCC4)CC3)cc(=O)c2c1	none
O=C(c1ccc(S(=O)(=O)N2CCCC2)cc1)N1CCCCC1	none
O=C1NC2(CCCN(Cc3ccccc3C(F)(F)F)C2)COc2ccccc21 (centres undefined)	KDM5B inh 35µM
O=C(CCc1c[nH]c2ccccc12)NC1CCc2nn(CC3CC3)c(=O)n2CC1 (centres undefined)	none
CN1CCCN(S(=O)(=O)c2cccc(Br)c2)c2ccccc21	KDM5B inh 14µM
CCOC(=O)C1CCN(C(=O)C2COC3(CCCC(C)C3)N2C(=O)c2ccccc2F)CC1 (centres undefined)	none
N#C/C(=C/c1ccco1)C(=O)Nc1ccc(N2CCOCC2)cc1	none
Cc1ccc(C)c(-n2c(Cc3cc(=O)[nH]c(=O)[nH]3)nnc2SCC(=O)c2ccc(Cl)cc2)c1	none
CCN(CC(=O)Nc1ccccc1OC)C(=O)c1cc(=O)c2cc(C)ccc2o1	none
Fc1ccccc1-c1cnc2n[nH]c(-c3ccccc3)c2n1	KDM5B inh 32µM
O=c1cc(CN2CCCN(Cc3ccc(C(F)(F)F)cc3)CC2)nc2ccc(Cl)cn12	none
CC(=O)Nc1ccc(NC(=O)c2cccc(CN3CCCC(C#N)C3)c2)cc1 (centres undefined)	none
CCN(CC)C(=S)SCc1csc(-c2ccc(C)cc2)n1	none
COC(=O)[C@@H]1Cc2c([nH]c3ccccc23)[C@H]2C[C@@H](NCCN3CCOCC3)C[C@@H](c3ccc(F)cc3)N21	none
Cc1cc(C)cc(NC(=S)N[C@H]2CO[C@H]3[C@@H]2OC[C@H]3OC(=O)NC2CCCCC2)c1	none
O=C(O)c1cc(I)ccc1I	none
O=C(NCCc1cccnc1)C1CC2CCC1C2 (centres undefined)	none
COc1ccc(NC(=O)c2ccc3c(c2)NC(C)(CNc2ccccc2)CO3)cn1 (centres undefined)	none
Cc1ccc2oc(C(=O)NCc3ccncc3)cc(=O)c2c1	none
COc1ccc2c(c1)c(C(C(=O)O)N1CCN(C(C)=O)CC1)cn2CC(=O)O (centres undefined)	none
C=CCNC(=S)NC(=O)c1cc(Br)ccc1Cl	none
CCCc1cc(=O)oc2c(C)c(OC(C)C(=O)NCc3ccncc3)ccc12 (centres undefined)	none
Cc1ccc(C(=O)N2CCC(c3nc(C4CCOCC4)no3)CC2)cn1	none
COc1cccc(-c2ccc(NC(=O)C3CCCN(Cc4cnc(C)s4)C3)cc2)c1 (centres undefined)	none
O=C(NCc1cccs1)c1cc(-c2cccnc2)c2nncn2n1	KDM5B inh 100µM
CSc1ccccc1C(=O)Nc1cc(Cl)cc(Cl)c1	none
CC[C@@]1(O)CCN(c2nc(N)c3cc(OC)c(OC)cc3n2)C[C@H]1O	KDM5B inh 32µM
N#CC(C(=O)CSc1ccc2c(c1)OCCO2)c1nc(-c2ccccc2)cs1 (centres undefined)	none
Cc1cc(C[C@@H]2COC[C@@H]2NC(=O)c2ccc(S(N)(=O)=O)cc2)on1	none
CC(=O)N1CC2(CCN(CC3CC3)C2)Cc2ccccc21 (centres undefined)	none
CCOc1ccc(NC(=O)c2nn(CC)c(=O)c3ccccc23)cc1OCC	none
c1ccc(Nc2ncc(-c3ccccc3)c3c2OCC3)cc1	none
CCC(CC)Nc1nnc(C)c(C)c1C#N	none
COc1ccccc1N1CCN(C(=O)c2ccccc2NC(=O)Cn2c(C)cc(C)c(C#N)c2=O)CC1	none
COC(=O)CNC(=O)c1ccc(C)cc1	none
O=C(CCCSc1nc2ccccc2s1)Nc1ccc(F)cc1F	none
CC(C)(C)OC(=O)COc1ccc2c(-c3cc4ccccc4oc3=O)cc(=O)oc2c1	none
COc1cc(/C=C/c2cc(C(=O)O)c3ccccc3n2)ccc1O	none
CN(C)c1ccc(NC(=O)CCc2ncc(-c3ccc(Cl)cc3)o2)cc1	none
N#Cc1cccc(-c2cn3c(n2)N(C(=O)c2ccoc2)CCC3)c1	KDM5B inh 25.1µM
COc1cc(OC)c(NC(=O)Cn2c(C(=O)c3cccc(F)c3)nc3ccccc32)cc1Cl	none
CCn1c(SCC(=O)Nc2ccc(C)cc2F)nnc1C(C)NC(=O)c1ccco1 (centres undefined)	none
N#C/C(=C/c1ccc(C(F)(F)F)cc1)C(=O)Nc1ccccc1Oc1ccccc1	none
O=C(O)CSCc1ccccc1	none
COC[C@@H]1CCCN1Cc1cc2ccc(C)cc2nc1-c1ccc(OC)cc1	KDM5B inh 22.4µM
CCCc1noc(-c2cccn3c(CNC(=O)Cc4ccccc4OC)nnc23)n1	none
COCCOc1ncccc1-c1noc([C@@H]2CCCN2Cc2ncc[nH]2)n1	none
COc1ccccc1CN1C[C@@H](C(=O)O)C[C@H](C(=O)NCc2ccccn2)C1	none
CCN(Cc1ccc(C)o1)C(=O)c1ccc2nc(-c3ccc(F)cc3)cn2c1	KDM5B inh 28µM
COCC(=O)N1CCC(Oc2ncccc2C(=O)N(C)C)CC1	none
O=C1C=Cc2ccccc2/C1=C/N(O)c1ccccc1	none
O=C(CCc1ccnc(N2CCOCC2)c1)NCCN1CCc2ccccc2C1	KDM5B inh 25.1µM
Fc1cc(Nc2cnc3ccc(-c4ccccc4)nn23)cc(N2CCOCC2)c1	none
O=C(NCc1ccc(-n2cccn2)cc1)c1cc(F)ccc1Br	none
CC(C(=O)N1CCCCCC1)N1CCC(c2nc3ccccc3o2)CC1 (centres undefined)	none
NC(=O)c1cccc2[nH]c([C@H]3CCN(Cc4cccc(Cl)c4)C3)nc12	KDM5B inh 35µM
O=C(c1ccc(Cl)cc1)N1CC2(CCN(Cc3ccncc3)C2)OCc2ccccc21 (centres undefined)	KDM5B inh 40µM
CC1(C(=O)NCc2ccncc2)CCCc2cnc(NCc3ccccc3)nc21 (centres undefined)	KDM5B inh 35µM
O=[N+]([O-])c1ccc(C(=C(c2ccccc2)c2ccccc2)c2ccc([N+](=O)[O-])cc2)cc1	none
OCCCNC(=S)NCCSc1ccccc1	none
O=C(O)CCCCCNC(=O)Cn1ccc2c(Cl)cccc21	none
Cc1nn2c(c1-c1ccnn1C(C)C)N(C(=O)C(C)C)CCC2	none
COc1ccc(OC)c(CN2CCNc3cc(-c4ccccc4)ncc3C2)c1	none
Cc1nc(C(C)C)ncc1C(=O)N1CCC2(CCCN(C)C2=O)C1 (centres undefined)	none
Cc1ccc(CN2CCC(CNC(=O)Nc3ccc(Cl)cc3)C2)cc1 (centres undefined)	none
O=C(NCCc1ccccc1)Nc1ccc(Cl)cc1F	none
CSc1ccc(Cl)c(C(=O)Oc2ccccc2Cc2ccccc2)c1	none
CC(=O)N1CCN(C(=O)c2cc(-c3ccc(F)cc3)nc3ccccc23)CC1	none
COCC1CN(Cc2ccc(F)c(F)c2)CC12CCNCC2 (centres undefined)	none
CCCc1nnc(NC(=O)c2cc(=O)c3cc(C)ccc3o2)s1	none
Cc1ccc(N)c(OCC(F)(F)F)c1	none
